Source: the supplement of paper PMC7595190
Where a name gives a salt, the structure may show the parent alone.

Assays:
Assay in all cases: CellTox Green cytotoxicity fluorescence relative to DMSO vehicle (fold of vehicle RFU); higher = more cell death (loss of membrane integrity), active = 2 or more
CMK = system: CMK
How it was run: (§1)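 Single compounds from the Selleckchem apoptosis library were applied at final 0.01, 0.1 and 1 µM (0.1% DMSO vehicle) to MV4-11, CMK and Kasumi-1 cells seeded at 4.0 × 10^4 cells per well with CellTox Green reagent. After incubation at 37 °C, 5% CO2, fluorescence was read at 24, 48 and 72 h. Cytotoxicity, meaning loss of membrane integrity, is shown as fold of the DMSO vehicle signal.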

Kasumi-1 = system: Kasumi-1
How it was run: as §1

MV4-11 = system: MV4-11
How it was run: as §1

Measured: CellTox Green cytotoxicity fluorescence

COc1c/c(=C2\C=c3ccccc3=N2)[nH]/c1=C\c1[nH]c(C)cc1C [Obatoclax Mesylate]
inactive: CMK; 0.01 µM, 24 h 0.914 | CMK; 0.01 µM, 48 h 0.907 | CMK; 0.01 µM, 72 h 0.894 | CMK; 0.1 µM, 24 h 0.921 | CMK; 0.1 µM, 48 h 0.88 | CMK; 1 µM, 24 h 1.01 | CMK; 1 µM, 48 h 1 | CMK; 1 µM, 72 h 0.819 | Kasumi-1; 0.01 µM, 24 h 0.975 | Kasumi-1; 0.01 µM, 48 h 0.917 | Kasumi-1; 0.01 µM, 72 h 0.921 | Kasumi-1; 0.1 µM, 24 h 0.977 | Kasumi-1; 0.1 µM, 48 h 1.01 | Kasumi-1; 0.1 µM, 72 h 1.05 | Kasumi-1; 1 µM, 24 h 1.17 | Kasumi-1; 1 µM, 48 h 1.31 | Kasumi-1; 1 µM, 72 h 1.42

Nc1cccc2c1C(=O)N(C1CCC(=O)NC1=O)C2=O (stereo unspecified) [Pomalidomide]
inactive: CMK; 0.01 µM, 24 h 1 | CMK; 0.01 µM, 48 h 0.988 | CMK; 0.01 µM, 72 h 0.953 | CMK; 0.1 µM, 24 h 1.01 | CMK; 0.1 µM, 48 h 1.01 | CMK; 0.1 µM, 72 h 0.952 | CMK; 1 µM, 24 h 1.03 | CMK; 1 µM, 48 h 1.04 | CMK; 1 µM, 72 h 0.984 | Kasumi-1; 0.01 µM, 24 h 0.992 | Kasumi-1; 0.01 µM, 48 h 0.996 | Kasumi-1; 0.01 µM, 72 h 0.983 | Kasumi-1; 0.1 µM, 24 h 1.01 | Kasumi-1; 0.1 µM, 48 h 0.998 | Kasumi-1; 0.1 µM, 72 h 0.985 | Kasumi-1; 1 µM, 24 h 1.01 | Kasumi-1; 1 µM, 48 h 1.02 | Kasumi-1; 1 µM, 72 h 1 | MV4-11; 0.01 µM, 24 h 0.981 | MV4-11; 0.01 µM, 48 h 0.995 | MV4-11; 0.01 µM, 72 h 0.992 | MV4-11; 0.1 µM, 24 h 1.04 | MV4-11; 0.1 µM, 48 h 1.01 | MV4-11; 0.1 µM, 72 h 0.983 | MV4-11; 1 µM, 24 h 1.01 | MV4-11; 1 µM, 48 h 0.968 | MV4-11; 1 µM, 72 h 0.96

CC(C)[C@H](CO)Nc1nc(Nc2cccc(Cl)c2)c2ncn(C(C)C)c2n1 [Purvalanol A]
inactive: CMK; 0.01 µM, 24 h 0.988 | CMK; 0.01 µM, 48 h 1 | CMK; 0.01 µM, 72 h 1 | CMK; 0.1 µM, 24 h 0.992 | CMK; 0.1 µM, 48 h 1 | CMK; 0.1 µM, 72 h 0.965 | CMK; 1 µM, 24 h 0.987 | CMK; 1 µM, 48 h 1.02 | CMK; 1 µM, 72 h 1.02 | Kasumi-1; 0.01 µM, 24 h 0.997 | Kasumi-1; 0.01 µM, 48 h 0.989 | Kasumi-1; 0.01 µM, 72 h 0.974 | Kasumi-1; 0.1 µM, 24 h 0.983 | Kasumi-1; 0.1 µM, 48 h 0.965 | Kasumi-1; 0.1 µM, 72 h 0.974 | Kasumi-1; 1 µM, 24 h 0.928 | Kasumi-1; 1 µM, 48 h 0.948 | Kasumi-1; 1 µM, 72 h 0.923 | MV4-11; 0.01 µM, 24 h 1.01 | MV4-11; 0.01 µM, 48 h 1.02 | MV4-11; 0.01 µM, 72 h 1.03 | MV4-11; 0.1 µM, 24 h 1.03 | MV4-11; 0.1 µM, 48 h 1.04 | MV4-11; 0.1 µM, 72 h 1.04 | MV4-11; 1 µM, 24 h 1 | MV4-11; 1 µM, 48 h 1.06 | MV4-11; 1 µM, 72 h 1.07

C=CC(=O)N1CCC(Oc2cc3c(Nc4ccc(Cl)c(Cl)c4F)ncnc3cc2OC)CC1 [Poziotinib]
inactive: CMK; 0.01 µM, 24 h 1.02 | CMK; 0.01 µM, 48 h 1.01 | CMK; 0.01 µM, 72 h 1.02 | CMK; 0.1 µM, 24 h 1.03 | CMK; 0.1 µM, 48 h 1.02 | CMK; 0.1 µM, 72 h 1.02 | CMK; 1 µM, 24 h 0.999 | CMK; 1 µM, 48 h 1 | CMK; 1 µM, 72 h 0.915 | Kasumi-1; 0.01 µM, 24 h 0.992 | Kasumi-1; 0.01 µM, 48 h 0.982 | Kasumi-1; 0.01 µM, 72 h 0.982 | Kasumi-1; 0.1 µM, 24 h 1.03 | Kasumi-1; 0.1 µM, 48 h 1.02 | Kasumi-1; 0.1 µM, 72 h 1.02 | Kasumi-1; 1 µM, 24 h 0.994 | Kasumi-1; 1 µM, 48 h 1 | Kasumi-1; 1 µM, 72 h 1.04 | MV4-11; 0.01 µM, 24 h 0.975 | MV4-11; 0.01 µM, 48 h 0.986 | MV4-11; 0.01 µM, 72 h 0.988 | MV4-11; 0.1 µM, 24 h 1.02 | MV4-11; 0.1 µM, 48 h 1.02 | MV4-11; 0.1 µM, 72 h 1.03 | MV4-11; 1 µM, 24 h 1.01 | MV4-11; 1 µM, 48 h 1.03 | MV4-11; 1 µM, 72 h 1.09

CC(C)c1cc2c(N3CCN(C4=NCC(C)(C)S4)CC3)ncnc2s1 [MI-3 (Menin-MLL Inhibitor)]
inactive: CMK; 0.01 µM, 24 h 0.943 | CMK; 0.01 µM, 48 h 0.954 | CMK; 0.01 µM, 72 h 0.984 | CMK; 0.1 µM, 24 h 0.923 | CMK; 0.1 µM, 48 h 0.941 | CMK; 0.1 µM, 72 h 0.923 | Kasumi-1; 0.01 µM, 24 h 0.955 | Kasumi-1; 0.01 µM, 48 h 0.967 | Kasumi-1; 0.01 µM, 72 h 0.974 | Kasumi-1; 0.1 µM, 24 h 0.987 | Kasumi-1; 0.1 µM, 48 h 1.01 | Kasumi-1; 0.1 µM, 72 h 0.966 | MV4-11; 0.01 µM, 24 h 0.931 | MV4-11; 0.01 µM, 48 h 0.933 | MV4-11; 0.01 µM, 72 h 0.927 | MV4-11; 0.1 µM, 24 h 0.883 | MV4-11; 0.1 µM, 48 h 0.889 | MV4-11; 0.1 µM, 72 h 0.876 | MV4-11; 1 µM, 24 h 0.961 | MV4-11; 1 µM, 48 h 0.951 | MV4-11; 1 µM, 72 h 0.95

Nc1ccccc1NC(=O)c1cnccn1
inactive: CMK; 0.01 µM, 24 h 0.987 | CMK; 0.01 µM, 48 h 0.99 | CMK; 0.01 µM, 72 h 0.976 | CMK; 0.1 µM, 24 h 0.967 | CMK; 0.1 µM, 48 h 0.987 | CMK; 0.1 µM, 72 h 1.02 | CMK; 1 µM, 24 h 0.965 | CMK; 1 µM, 48 h 1.02 | CMK; 1 µM, 72 h 1.11 | Kasumi-1; 0.01 µM, 24 h 0.967 | Kasumi-1; 0.01 µM, 48 h 0.96 | Kasumi-1; 0.01 µM, 72 h 0.904 | Kasumi-1; 0.1 µM, 24 h 0.988 | Kasumi-1; 0.1 µM, 48 h 0.995 | Kasumi-1; 0.1 µM, 72 h 0.988 | Kasumi-1; 1 µM, 24 h 0.932 | Kasumi-1; 1 µM, 48 h 1 | Kasumi-1; 1 µM, 72 h 1.06 | MV4-11; 0.01 µM, 24 h 0.953 | MV4-11; 0.01 µM, 48 h 0.952 | MV4-11; 0.01 µM, 72 h 0.937 | MV4-11; 0.1 µM, 24 h 0.964 | MV4-11; 0.1 µM, 48 h 0.984 | MV4-11; 0.1 µM, 72 h 0.99 | MV4-11; 1 µM, 24 h 0.954 | MV4-11; 1 µM, 48 h 0.989 | MV4-11; 1 µM, 72 h 1.01
